This is part of a sample that, as a whole, favours compounds with a hit. Of some 79,000 tested, about 15% had one in any assay. Cut-off read from the data, not from the text of the source: active = growth inhibition above about 70%; inactive = the rest.
Experiments:
[1] = NCI Yeast Anticancer Drug Screen. Data for the rad50 strain (AID 155);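 note: 0% = growth of vehicle-only cultures of the same strain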; settings: S. cerevisiae rad50 strain growth inhibition; at 50.0 µM; active compounds read high
Method in brief: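 DNA repair mutant yeast, compound exposure, growth read-out; inhibition is taken relative to vehicle.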

[2] = NCI Yeast Anticancer Drug Screen. Data for the mec2-1 strain (AID 157); settings: S. cerevisiae mec2-1 strain, at 50.0 µM, active compounds read high
Method in brief: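 Yeast mec2-1 mutant treated with compound. Readout: growth inhibition vs vehicle controls.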

[3] = NCI Yeast Anticancer Drug Screen. Data for the sgs1 mgt1 strain (AID 161);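 note: 0% = growth of cultures given vehicle only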; settings: S. cerevisiae sgs1 mgt1 strain, at 50.0 µM, active compounds read high
Method in brief: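 Read-out: growth inhibition vs vehicle controls. Cells: mutant yeast strain deficient in DNA damage repair.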

[4] = NCI Yeast Anticancer Drug Screen. Data for the cln2 rad14 strain (AID 165);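 note: 0% = growth equal to vehicle treated cultures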; settings: S. cerevisiae cln2 rad14 strain, at 50.0 µM, active compounds read high
Method in brief: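 cln2 rad14 yeast strain; compound exposure; growth inhibition read vs vehicle controls.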

[5] = NCI Yeast Anticancer Drug Screen. Data for the bub3 strain (AID 167); settings: S. cerevisiae bub3 mutant strain, at 50.0 µM, active compounds read high
Method in brief: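 In this screen, a yeast mutant lacking normal mitotic checkpoint function is challenged with compound. Relative growth versus vehicle gives the inhibition value.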

[6] = NCI Yeast Anticancer Drug Screen. Data for the mlh1 rad18 strain (AID 175); settings: S. cerevisiae mlh1 rad18 strain growth inhibition; at 50.0 µM; active compounds read high
Method in brief: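 Yeast w/ defined DNA-repair lesions; compound exposure; growth vs vehicle controls → % inhibition.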

Measured: growth inhibition

CCCCC/C=C/C(CC)(C(=O)OCC)C(=O)OCC
inactive: [1] -5.95% | [2] 20.9% | [3] 13.6% | [4] -60% | [5] 40.9% | [6] 6.1%

CNC(=O)Sc1ccc(C)c([N+](C)(C)C)c1
inactive: [1] 10.1% | [2] 5.6% | [3] 9% | [4] -9.6% | [5] 18.1% | [6] 18.5%

COC(=O)C(=O)C(C(=O)C(=O)Nc1cccc(OC)c1)c1nc2ccc(Cl)cc2[nH]c1=O (stereo not given)
inactive: [1] 21.1% | [2] -1.2% | [3] -8.25% | [4] -10.2% | [5] -35.1% | [6] -25.6%

CC(=O)N(C)CC(c1c(C)[nH]c2ccccc12)c1c(C)[nH]c2ccccc12
inactive: [1] 15.3% | [2] -12.3% | [3] 2.2% | [4] -4% | [5] 18% | [6] 40.7%

CC(CO)(CO)CN1CCCCC1
inactive: [1] -2.25% | [2] 5.2% | [3] -1.85% | [4] -36.5% | [5] -12.4% | [6] 1.8%

CCc1ccc(C(C)=O)cc1
inactive: [1] 7.05% | [2] 41.5% | [3] 34.8% | [4] 3.5% | [5] -9.7% | [6] 52.6%

[Cl][Pt+2][Cl].[NH-]C(CO)C([NH-])CO (stereo not given)
inactive: [1] 32.4% | [2] -47.9% | [3] -10.3% | [4] -15.8% | [5] -27.9% | [6] -61.5%

Cc1csc[n+]1C/C(=N/O)c1ccc(I)cc1
inactive: [1] 36.2% | [2] -3.75% | [3] 14.8% | [4] 3.65% | [5] 2.75% | [6] 17.1%

CCOC(=O)C(CCCCC(CN(CC)CC)(C(=O)OCC)c1ccccc1)(CN(CC)CC)c1ccccc1 (stereo not given)
inactive: [1] 29.4% | [2] -10.2% | [3] 11.7% | [4] 0.65% | [5] 2% | [6] 12.3%

CC(=O)OCC1OC2OC(C)(C)OC2C2OC(C)(C)OC12 (stereo not given)
inactive: [1] -13.5% | [2] 5.35% | [3] 19.2% | [4] -4.65% | [5] -7.65% | [6] -12.8%

O=C1CC(c2ccccc2)C(c2ccccc2)C1C(=O)OCCc1ccccc1 (stereo not given)
inactive: [1] 36% | [2] 2.85% | [3] 2.45% | [4] 1.5% | [5] -16.9% | [6] 1.3%

COC(=O)/C=C1\CCC(C)O1 (stereo not given)
inactive: [1] -1.35% | [2] -26.6% | [3] -27.7% | [4] 8% | [5] -19.2% | [6] 16%

CCCC1(CC)COC(c2ccc(C)cc2)OC1 (stereo not given)
inactive: [1] 13.8% | [2] 0.9% | [3] -7.6% | [4] 5.85% | [5] 11.8% | [6] 3.35%

COC(=O)c1ccc(N(C)CCC(=O)COC(C)=O)cc1
inactive: [1] 17.9% | [2] 9.7% | [3] 12% | [4] -10.2% | [5] 7.6% | [6] 10.3%

CSC1=Nc2cc3c(cc2C(=O)N2C[C@H](O)CC12)OCO3 (stereo not given in full)
inactive: [1] -20.9% | [2] -25.5% | [3] -10.9% | [4] -34.2% | [5] -10.8% | [6] -6.3%

CC(C)OC(=S)Nc1ccc(Cl)c(COC(C)(C)C)c1
inactive: [1] -5.8% | [2] -16.2% | [3] -4.65% | [4] 7.6% | [5] -10.1% | [6] -7.4%

Cc1ccc(S(=O)(=O)N2CCSCCN(S(=O)(=O)c3ccc(C)cc3)CCN(S(=O)(=O)c3ccc(C)cc3)CC2)cc1
inactive: [1] 5.7% | [2] -2.7% | [3] 0.2% | [4] -19.9% | [5] -18.7% | [6] -18.4%

Nc1cc2c(C3OC(CO)C(O)C3O)[nH]nc2c(=S)[nH]1 (stereo not given)
inactive: [1] 40.8% | [2] 7.05% | [3] 15.5% | [4] 20.4% | [5] 8.15% | [6] 24.1%

CN1CCc2sccc2C(c2ccccc2)O1 (stereo not given)
inactive: [1] 0.75% | [2] 16.1% | [3] -3.8% | [4] 0.65% | [5] 17.2% | [6] -3.4%

O=S(=O)(c1ccccc1)N1C[C@@H]2[C@H](C1)[C@H]1C=C[C@@H]2C1
inactive: [1] 1.95% | [2] -12.3% | [3] 13% | [4] -4.8% | [5] 42.6% | [6] -11%
